Shown are actives, neighbours in structure and some others; about 18% of the full set was active somewhere.
IL-1B inflam inh = inflammasome signaling inhibition, IL-1 beta readout; activity change, % at 57.5 µM; THP-1 LPS/ATP IL-1B secretion, AlphaLISA, 16 h; active compounds read low; AID 743279; hit rate 4.7% among 360,000; in the data active = activity change below about -50%; inconclusive = mostly about -30% to -49%; also: % is scaled to controls: 0 for no effect and ±100 for the full control effect
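THP-1 cells pretreated 1 hr with compounds (up to 57.5 uM final), then stimulated with LPS (250 ng/mL final) plus ATP (1.25 mM final); secreted IL-1B measured by AlphaLISA after 16 hr, decreased signal indicating inhibition.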
HepG2 viability = counter-screen for TGF-b inhibitors: cytotoxicity in HepG2 cells. HepG2 CAGA-GFP viability, ATP luminescence, 18 h. Potency, µM (series often up to 46.1 µM), without a hit: top-dose activity change, negative = cytotoxicity, actives largely listed as cytotoxic. hit rate 0.76% among 410,000. AID 588856; also: potency is read from the fitted curve at half-maximal effect
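CellTiter-Glo luminescence gave cytotoxicity after 18 hours at 37 degrees C. The cells were HepG2 CAGA-GFP in 1% FBS DMEM, stimulated with 500 pg/mL TGF-beta after compound addition. %Activity was normalised to no-cell wells (complete cell-killing) and DMSO (no toxicity), and curves were fitted and classified.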
TDP1 cell CPT = growth inhibition of DT40 Tdp1-/-;hTDP1 cells with camptothecin (screen for TDP1 inhibitors); Potency, µM (titrated, usually from 46.2 µM), inactives show at the highest dose activity change, negative = growth inhibition, usual class: inhibitors; AID 686979; hit rate 12% among 420,000; chicken DT40 Tdp1-/-;hTDP1 cells + 20 nM CPT, ATP luminescence, 48 h; also: potency is read from the fitted curve at half-maximal effect; % is scaled to controls: 0 for no effect and ±100 for the full control effect; nearly all actives have a fitted effect of over 55% in size
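Chicken DT40 Tdp1-/- cells stably complemented with human TDP1 were seeded at 400 cells/well in medium containing 20 nM camptothecin, exposed to pin-transferred compounds, and grown at 37 °C for at least 48 hr. Viability was read as ATP luminescence.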
DT40 TDP1 no CPT = qHTS for Inhibitors of human tyrosyl-DNA phosphodiesterase 1 (TDP1): qHTS in cells in absence of CPT; DT40 Tdp1-/- hTDP1 cells, no CPT, ATP luminescence, 48 h; Potency, µM (series often up to 46.2 µM), without a hit: at the top dose activity change, negative = growth inhibition, actives largely listed as inhibitors; hit rate 15% among 420,000; AID 686978, 2013; also: potency is read from the fitted curve at half-maximal effect; % is scaled to controls: 0 for no effect and ±100 for the full control effect; nearly all actives have a fitted effect of over 55% in size
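Stably hTDP1-transfected Tdp1-null chicken DT40 cells were treated with library compounds minus camptothecin and grown for at least 48 hr at 37 °C, after which cellular ATP was quantified by luminescence.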
TGFb SMAD3 inh = inhibitors of TGF-b signaling; AID 588855; Potency, µM (top dose mostly 46.1 µM), for the others: top-dose activity, negative = inhibition, most hits filed as inhibitors; hit rate 1.2% among 410,000; HepG2 CAGA-GFP TGF-b/SMAD3 reporter, GFP fluorescence, 18 h; TGF-beta stimulated, 500 pg/mL final; also: potency is read from the fitted curve at half-maximal effect; % is scaled to controls: 0 for no effect and ±100 for the full control effect; nearly all actives have a fitted effect of over 65% in size
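Inhibition of TGF-beta-driven CAGA-GFP reporter expression in HEPG2 cells is measured by cellular GFP fluorescence after 18 h stimulation with 500 pg/mL recombinant TGF-beta in 1% FBS medium at 37 degrees C.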
TDP1 block = inhibitors of human tyrosyl-DNA phosphodiesterase TDP1; Potency, µM (top dose mostly 130 µM), without a hit: at the highest dose activity change, negative = inhibition, usual class: inhibitors; hit rate 0.28% among 350,000; recombinant TDP1, AlphaScreen DNA substrate cleavage; Q9NUW8; also: potency is read from the fitted curve at half-maximal effect; % is scaled to controls: 0 for no effect and ±100 for the full control effect; nearly all actives have a fitted effect of over 40% in size
Target sequence (Q9NUW8 whole entry, looked up): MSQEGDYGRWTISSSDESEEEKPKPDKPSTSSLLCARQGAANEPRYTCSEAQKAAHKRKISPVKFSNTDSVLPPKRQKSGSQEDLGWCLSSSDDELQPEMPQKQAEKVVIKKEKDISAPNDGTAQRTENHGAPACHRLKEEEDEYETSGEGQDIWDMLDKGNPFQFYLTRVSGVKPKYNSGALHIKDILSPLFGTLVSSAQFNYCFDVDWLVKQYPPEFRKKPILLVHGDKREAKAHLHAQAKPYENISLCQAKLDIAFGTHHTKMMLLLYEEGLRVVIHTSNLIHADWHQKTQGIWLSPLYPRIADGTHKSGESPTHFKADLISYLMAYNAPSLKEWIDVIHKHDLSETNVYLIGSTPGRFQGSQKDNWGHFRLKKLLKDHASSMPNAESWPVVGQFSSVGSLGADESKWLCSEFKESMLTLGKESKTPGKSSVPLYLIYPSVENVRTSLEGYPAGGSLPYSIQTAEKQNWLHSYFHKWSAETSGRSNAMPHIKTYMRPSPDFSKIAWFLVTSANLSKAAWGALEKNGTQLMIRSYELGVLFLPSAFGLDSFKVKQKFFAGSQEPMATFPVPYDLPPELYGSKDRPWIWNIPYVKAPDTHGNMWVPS
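Here, a 5' biotin and 3' phosphotyrosine-FITC DNA oligonucleotide reports Tdp1 activity: intact substrate bridges AlphaScreen beads, while cleavage leaves a 3' phosphate and drops signal. All incubations at room temperature.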
* marks the source's active call; other numbers are inactive results; ? = inconclusive; · = no result given; [ ] = remark or other dose. Unless noted, calls follow the shape of the dose curve; as a rule, active = well fitted curve in the direction sought with a large enough effect; inconclusive = small, poorly fitted or top-dose-only effect, or another doubt; inactive = no such curve, though single readings can be large; an effect the other way counts as inactive or inconclusive.

SMILES	IL-1B inflam inh	HepG2 viability	TDP1 cell CPT	DT40 TDP1 no CPT	TGFb SMAD3 inh	TDP1 block
CCCCCCCCCCCCCCOS(=O)(=O)O	·	·	·	·	·	8%
Cc1ccccc1C(=O)N1CC(=O)Nc2ccc(Cl)cc2C1c1ccccc1 (configuration not stated)	·	32%	?	?	84%	3%
O=C(CN1CCN(S(=O)(=O)c2ccc(F)cc2)CC1)c1ccc(O)c(O)c1	14	1%	?	23µM*	3%	5%
O=[N+]([O-])c1cc(C(F)(F)F)ccc1NCCOc1ccccc1	-78*	-28%	-12%	-20%	?	5%
CSc1sc(C(=O)NC(=O)NCc2ccncc2)c(C)c1-c1ccon1	-13	2%	?	16µM*	-5%	-9%
Cc1c(C(=O)NCc2ccco2)sc2nc(-c3ccccc3)cn12	-15	-1%	?	?	6%	7%
COc1cc2c(cc1OC)CN(c1nc(CN3CCCC3)nc3sc(C)c(C)c13)CC2	-67*	-17%	-23%	?	-16%	5%
CCN1CSC(=S)N(Cc2ccc(OC)cc2)C1	25	7.9µM*	5.2µM*	4.6µM*	4µM*	6%
CCN(CC)c1ccc(/C=N/NC(=S)NCc2ccc(OC)cc2)cc1	?	16%	-17%	?	-4%	6%
Cc1ccc(N2CC(C(=O)Nc3ncc([N+](=O)[O-])s3)CC2=O)cc1 (configuration not stated)	84	9%	?	-29%	-3%	4%[56.1 µM]
O=C(CSCc1cnn(-c2ccccc2)c1-n1cccc1)NCc1ccccc1F	·	-35%	?	?	?	-3%
OC1(c2cccc(C(F)(F)F)c2)CCN(Cc2nnnn2CCc2ccccc2)CC1	-7	6%	23µM*	21µM*	-14%	0%
CN1[C@@H](COCc2ccccc2)C=CS1(=O)=O	0	0%	?	5%	8%	·
CC(=O)Nc1cccc(NC(=O)c2cc(-c3cccnc3)nc3ccc(Cl)cc23)c1	?	-29%	?	?	8%	0%
CCN(CC)CCCNC(=O)C1CCN(c2ncnc3c2sc2cccc(F)c23)CC1	?	-13%	?	?	-12%	-1%
NCc1csc(Nc2ccc(C(=O)c3ccccc3)cc2)n1	-9	-34%	0.92µM*	1µM*	-13%	·
COc1cc(OC)cc(-c2c(-c3cccs3)c3cc(-c4ccc(OC)c(OC)c4)ccc3n2C)c1	-17	-19%	9.2µM*	?	-7%	2%
O=C(CN1C(=O)COc2ccc(S(=O)(=O)N3CCOCC3)cc21)NCc1ccccn1	5	-17%	-3%	6%	-7%	5%
NS(=O)(=O)c1ccc(CCNC(=O)CN2CCN(c3cccc(Cl)c3)CC2)cc1	25	-31%	18µM*	16µM*	-33%	3%
Nc1c2c(nc3sc4c(c13)CCCC4)-c1ccccc1CC2	-88*	-14%	-20%	?	?	0%
Cc1csc(N/N=C/c2ccccc2F)n1	42	-2%	?	-10%	-5%	·
CCCCN(CCCC)c1nc(-c2ccncc2)nc2ccccc12	0	-39%	?	23µM*	-15%	0%
O=C(O)C1(c2ccccc2)CCN(S(=O)(=O)c2ccc(F)c(F)c2)CC1	9	-5%	-15%	0%	0%	8%

Bioassay records (PubChem BioAssay)
